# Results reported in publication PMC7862700, “An all-to-all approach to the identification of sequence-specific readers for epigenetic DNA modifications on cytosine”.
# Assays:
# Experiment in all cases: DAPPL (digital affinity profiling via proximity ligation, sequencing); 10 mM Tris-HCl pH 7.5, 50 mM NaCl, 1 mM DTT, 4% glycerol, room temperature, 30 min; GST-TFs on glutathione beads, 16-mer random dsDNA library, 0.1% formaldehyde crosslink after washing; high values mean tight binding
# FEV = biological target: T1, FEV (Homo sapiens, UniProt Q99581 1-238); conditions: protein: recombinant; tags: N-terminal GST; dsDNA, one strand shown
# T1 sequence: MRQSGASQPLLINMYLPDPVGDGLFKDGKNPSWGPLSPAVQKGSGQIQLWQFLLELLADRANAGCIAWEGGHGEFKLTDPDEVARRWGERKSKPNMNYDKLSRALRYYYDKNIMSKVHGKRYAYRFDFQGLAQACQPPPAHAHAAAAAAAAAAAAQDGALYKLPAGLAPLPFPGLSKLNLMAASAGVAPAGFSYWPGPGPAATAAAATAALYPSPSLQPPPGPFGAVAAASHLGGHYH
# Summary of the method: (§1)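 Human transcription factors fused to GST were expressed in yeast, captured on glutathione beads, given DNA barcodes and pooled with a GST-only negative control. Pools were incubated with 200 nmole of a 16-mer random double-stranded DNA library in Tris/NaCl/DTT/glycerol buffer at room temperature for 30 min. They were then washed, crosslinked with 0.1% formaldehyde, proximity-ligated (BsaI/T4 ligase, 1 h, 37 °C), PCR-amplified and sequenced on an Illumina NextSeq500. Binding signal is each 6-mer's read frequency for a factor divided by its frequency for the GST control.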
# ETV5 = ETV5 (Homo sapiens, UniProt P41161 1-510); conditions: protein: recombinant; tags: N-terminal GST; dsDNA, one strand shown
# Summary of the method: as §1
# HSF1 = HSF1 (Homo sapiens, UniProt Q00613 1-529); conditions: protein: recombinant; tags: N-terminal GST; chain copies: 3; dsDNA, one strand shown
# Summary of the method: as §1
# SPIC = biological target: T2, SPIC (Homo sapiens, UniProt Q8N5J4 1-248); conditions: protein: recombinant; tags: N-terminal GST; dsDNA, one strand shown
# T2 sequence: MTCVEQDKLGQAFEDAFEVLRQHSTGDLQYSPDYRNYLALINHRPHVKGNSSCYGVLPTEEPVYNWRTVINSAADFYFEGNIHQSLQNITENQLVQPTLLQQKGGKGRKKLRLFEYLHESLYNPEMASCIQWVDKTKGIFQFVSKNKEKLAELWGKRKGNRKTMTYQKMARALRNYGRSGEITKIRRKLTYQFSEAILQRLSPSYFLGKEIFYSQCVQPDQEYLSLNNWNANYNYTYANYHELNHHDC
# Summary of the method: as §1
# ELF4 = ELF4 (Homo sapiens, UniProt Q99607 1-663); conditions: protein: recombinant; tags: N-terminal GST; dsDNA, one strand shown
# Summary of the method: as §1
# ELK4 = biological target: T3, ELK4 (Homo sapiens, UniProt P28324-2 1-405); conditions: protein: recombinant; tags: N-terminal GST; dsDNA, one strand shown
# T3 sequence: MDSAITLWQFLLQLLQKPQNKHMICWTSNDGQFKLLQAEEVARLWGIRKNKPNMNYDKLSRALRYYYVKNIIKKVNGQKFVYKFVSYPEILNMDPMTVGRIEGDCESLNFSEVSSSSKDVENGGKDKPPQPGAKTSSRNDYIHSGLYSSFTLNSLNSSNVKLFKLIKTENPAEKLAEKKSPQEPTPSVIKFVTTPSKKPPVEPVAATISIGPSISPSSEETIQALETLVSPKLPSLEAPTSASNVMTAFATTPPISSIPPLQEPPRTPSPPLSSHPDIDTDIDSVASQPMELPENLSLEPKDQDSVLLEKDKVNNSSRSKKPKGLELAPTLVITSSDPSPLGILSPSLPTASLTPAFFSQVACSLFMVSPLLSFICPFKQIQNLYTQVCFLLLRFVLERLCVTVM
# Summary of the method: as §1
# ETV2 = biological target: T4, ETV2 (Homo sapiens, UniProt O00321 1-342); conditions: protein: recombinant; tags: N-terminal GST; dsDNA, one strand shown
# T4 sequence: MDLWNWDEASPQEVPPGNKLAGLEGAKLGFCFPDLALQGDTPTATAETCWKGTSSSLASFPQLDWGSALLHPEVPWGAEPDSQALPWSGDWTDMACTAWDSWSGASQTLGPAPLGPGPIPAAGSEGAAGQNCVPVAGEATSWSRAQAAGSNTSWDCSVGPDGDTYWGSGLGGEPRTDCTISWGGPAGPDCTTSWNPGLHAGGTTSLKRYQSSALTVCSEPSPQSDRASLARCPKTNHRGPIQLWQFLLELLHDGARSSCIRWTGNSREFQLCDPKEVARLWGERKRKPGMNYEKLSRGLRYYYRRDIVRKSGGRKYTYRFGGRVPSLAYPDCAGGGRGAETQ
# Summary of the method: as §1
# ELF3 = biological target: T5, ELF3 (Homo sapiens, UniProt P78545 1-371); conditions: protein: recombinant; tags: N-terminal GST; dsDNA, one strand shown
# T5 sequence: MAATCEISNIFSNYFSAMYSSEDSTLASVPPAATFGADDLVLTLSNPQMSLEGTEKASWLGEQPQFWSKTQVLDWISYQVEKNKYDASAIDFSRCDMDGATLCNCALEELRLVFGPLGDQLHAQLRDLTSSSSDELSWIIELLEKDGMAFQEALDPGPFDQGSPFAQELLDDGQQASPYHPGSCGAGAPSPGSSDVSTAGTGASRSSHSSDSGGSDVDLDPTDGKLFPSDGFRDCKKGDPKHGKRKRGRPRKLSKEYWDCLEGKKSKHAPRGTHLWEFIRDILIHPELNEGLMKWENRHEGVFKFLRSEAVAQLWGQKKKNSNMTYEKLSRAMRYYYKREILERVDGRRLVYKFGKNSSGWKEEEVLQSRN
# Summary of the method: as §1
# CRX = CRX (Homo sapiens, UniProt O43186 1-299); conditions: protein: recombinant; tags: N-terminal GST; dsDNA, one strand shown
# Summary of the method: as §1
# ETV5, sequence (P41161 whole entry): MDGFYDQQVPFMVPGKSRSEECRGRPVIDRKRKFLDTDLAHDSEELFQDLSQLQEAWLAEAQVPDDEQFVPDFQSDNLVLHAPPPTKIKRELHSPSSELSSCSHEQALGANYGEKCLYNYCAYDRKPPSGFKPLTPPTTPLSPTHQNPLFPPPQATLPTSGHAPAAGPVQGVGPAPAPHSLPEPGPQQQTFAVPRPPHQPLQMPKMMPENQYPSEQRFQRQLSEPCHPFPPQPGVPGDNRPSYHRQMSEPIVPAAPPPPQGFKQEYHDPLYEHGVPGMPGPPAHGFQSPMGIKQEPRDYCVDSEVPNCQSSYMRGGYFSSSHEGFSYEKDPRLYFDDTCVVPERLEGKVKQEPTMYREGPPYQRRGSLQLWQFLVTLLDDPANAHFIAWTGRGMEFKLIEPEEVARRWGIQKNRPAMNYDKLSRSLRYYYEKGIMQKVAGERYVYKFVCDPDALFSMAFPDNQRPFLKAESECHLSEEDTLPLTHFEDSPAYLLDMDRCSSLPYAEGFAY
# HSF1, sequence (Q00613 whole entry): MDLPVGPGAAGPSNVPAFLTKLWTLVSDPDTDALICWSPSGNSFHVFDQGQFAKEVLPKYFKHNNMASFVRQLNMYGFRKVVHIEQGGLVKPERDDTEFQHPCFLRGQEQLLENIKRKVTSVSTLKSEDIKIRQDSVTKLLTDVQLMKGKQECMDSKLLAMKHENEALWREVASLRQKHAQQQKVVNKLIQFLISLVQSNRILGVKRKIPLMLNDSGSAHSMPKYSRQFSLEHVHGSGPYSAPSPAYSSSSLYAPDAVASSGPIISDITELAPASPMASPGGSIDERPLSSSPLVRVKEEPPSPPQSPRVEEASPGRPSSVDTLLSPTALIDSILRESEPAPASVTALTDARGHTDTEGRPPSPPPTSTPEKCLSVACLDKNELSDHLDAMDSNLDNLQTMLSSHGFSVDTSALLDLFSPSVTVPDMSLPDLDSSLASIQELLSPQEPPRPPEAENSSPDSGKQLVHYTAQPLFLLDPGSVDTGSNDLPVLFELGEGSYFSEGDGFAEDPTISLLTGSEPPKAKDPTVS
# ELF4, sequence (Q99607 whole entry): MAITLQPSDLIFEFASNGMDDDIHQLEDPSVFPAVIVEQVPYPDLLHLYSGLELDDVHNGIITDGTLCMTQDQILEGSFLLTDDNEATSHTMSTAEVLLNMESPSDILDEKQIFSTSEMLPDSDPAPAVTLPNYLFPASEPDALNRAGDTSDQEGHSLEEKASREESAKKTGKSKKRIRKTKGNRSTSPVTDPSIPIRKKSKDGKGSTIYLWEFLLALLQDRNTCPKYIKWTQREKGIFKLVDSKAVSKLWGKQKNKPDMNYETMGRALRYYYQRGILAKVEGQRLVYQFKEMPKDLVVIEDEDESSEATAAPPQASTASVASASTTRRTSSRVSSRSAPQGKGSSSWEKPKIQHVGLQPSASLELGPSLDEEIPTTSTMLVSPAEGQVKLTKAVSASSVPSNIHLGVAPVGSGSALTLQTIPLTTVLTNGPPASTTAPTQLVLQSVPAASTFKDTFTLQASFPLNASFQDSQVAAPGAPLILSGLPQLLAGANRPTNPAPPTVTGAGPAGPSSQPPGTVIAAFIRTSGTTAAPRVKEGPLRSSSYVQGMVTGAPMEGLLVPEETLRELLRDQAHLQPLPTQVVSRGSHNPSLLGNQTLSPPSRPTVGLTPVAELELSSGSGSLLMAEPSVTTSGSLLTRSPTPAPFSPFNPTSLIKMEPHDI
# CRX, sequence (O43186 whole entry): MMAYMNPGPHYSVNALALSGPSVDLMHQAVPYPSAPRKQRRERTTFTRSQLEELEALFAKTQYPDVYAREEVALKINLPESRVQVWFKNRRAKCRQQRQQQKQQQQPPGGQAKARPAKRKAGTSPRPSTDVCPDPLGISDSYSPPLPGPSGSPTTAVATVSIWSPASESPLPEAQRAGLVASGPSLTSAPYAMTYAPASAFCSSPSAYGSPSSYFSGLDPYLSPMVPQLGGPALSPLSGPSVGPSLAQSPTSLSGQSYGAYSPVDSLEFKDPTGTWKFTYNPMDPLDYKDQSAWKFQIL
sequence,measurement,setting,value
CCCGTT,binding signal,FEV,"1.13 fold enrichment (6-mer frequency, TF over GST control)"
same,binding signal,ETV5,"1.21 fold enrichment (6-mer frequency, TF over GST control)"
same,binding signal,HSF1,"1.03 fold enrichment (6-mer frequency, TF over GST control)"
same,binding signal,SPIC,"1.07 fold enrichment (6-mer frequency, TF over GST control)"
same,binding signal,ELF4,"1.15 fold enrichment (6-mer frequency, TF over GST control)"
same,binding signal,ELK4,"1.06 fold enrichment (6-mer frequency, TF over GST control)"
same,binding signal,ETV2,"1.18 fold enrichment (6-mer frequency, TF over GST control)"
same,binding signal,ELF3,"1.26 fold enrichment (6-mer frequency, TF over GST control)"
same,binding signal,CRX,"1.02 fold enrichment (6-mer frequency, TF over GST control)"
